Results reported in PubChem BioAssay (NCI).
“And” between values parts separate entries of the source, which are not always exact repeats. Equal values may be shown once. Compounds without any hit were thinned out: in the full panel of roughly 83,000, 20% have a hit.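 Single-concentration screen, 48 h exposure, 96-well plates. Endpoint: percent growth. Below 10 = active.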 The source made the active and inactive calls.

Tests used:
Assay in all cases: NCI-60 one-dose screen, 48 h (100 = growth as untreated, 0 = no growth, -100 = all killed)
Conditions in all cases: 10 µM unless noted
MOLT-4 leukemia = test system: MOLT-4 leukemia
SR leukemia = test system: SR leukemia
OVCAR-8 ovarian = test system: OVCAR-8 ovarian
OVCAR-5 ovarian = test system: OVCAR-5 ovarian
OVCAR-4 ovarian = test system: OVCAR-4 ovarian
SK-OV-3 ovarian = test system: SK-OV-3 ovarian
IGROV1 ovarian = test system: IGROV1 ovarian
OVCAR-3 ovarian = test system: OVCAR-3 ovarian
HS 578T breast = test system: HS 578T breast
NCI/ADR-RES ovarian = test system: NCI/ADR-RES ovarian
T-47D breast = test system: T-47D breast
BT-549 breast = test system: BT-549 breast
MDA-MB-435 melanoma = test system: MDA-MB-435 melanoma
SW-620 colon = test system: SW-620 colon
MCF7 breast = test system: MCF7 breast
HCT-116 colon = test system: HCT-116 colon
HCC-2998 colon = test system: HCC-2998 colon
KM12 colon = test system: KM12 colon
RPMI-8226 leukemia = test system: RPMI-8226 leukemia

SMILES | growth (MOLT-4 leukemia) | growth (SR leukemia) | growth (OVCAR-8 ovarian) | growth (OVCAR-5 ovarian) | growth (OVCAR-4 ovarian) | growth (SK-OV-3 ovarian) | growth (IGROV1 ovarian) | growth (OVCAR-3 ovarian) | growth (HS 578T breast) | growth (NCI/ADR-RES ovarian) | growth (T-47D breast) | growth (BT-549 breast) | growth (MDA-MB-435 melanoma) | growth (SW-620 colon) | growth (MCF7 breast) | growth (HCT-116 colon) | growth (HCC-2998 colon) | growth (KM12 colon) | growth (RPMI-8226 leukemia)
C=C1C(=O)OC2CC3(C)OC3C3OC3C3=CC(OC3=O)C12 (stereo not given) | -30.3% (active) and 58.3% (inactive) | 10.7% (inactive) and 47.9% (inactive) | 87.2% (inactive) and 88.6% (inactive) | 106% (inactive) and 104% (inactive) | 60% (inactive) and 92.5% (inactive) | 103% (inactive) and 106% (inactive) | 102% (inactive) and 107% (inactive) | 41.8% (inactive) | 96.8% (inactive) | 35.9% (inactive) and 103% (inactive) | 5.88% (active) and 16.2% (inactive) | 98.2% (inactive) | 98.3% (inactive) and 98.4% (inactive) | 3.21% (active) and 7.75% (active) | 84.4% (inactive) and 78.6% (inactive) | 2.43% (active) and 17.7% (inactive) | 103% (inactive) | 104% (inactive) and 103% (inactive) | 
O=C(O)C1C(C(=O)O)C2(Cl)C(Cl)=C(Cl)C1(Cl)C2(Cl)Cl (stereo not given) | 115% (inactive) and 106% (inactive) | 104% (inactive) and 118% (inactive) | 107% (inactive) and 101% (inactive) | 91.4% (inactive) and 108% (inactive) |  | 103% (inactive) and 107% (inactive) | 109% (inactive) and 118% (inactive) | 99.8% (inactive) and 112% (inactive) | 116% (inactive) | 111% (inactive) and 106% (inactive) | 98.7% (inactive) | 104% (inactive) and 107% (inactive) | 100% (inactive) and 106% (inactive) | 98.5% (inactive) and 101% (inactive) | 104% (inactive) and 96.8% (inactive) | 101% (inactive) and 107% (inactive) | 102% (inactive) | 100% (inactive) and 105% (inactive) | 
COCC1OC2OC3C(COC)OC(OC4C(COC)OC(OC5C(COC)OC(OC6C(COC)OC(OC7C(COC)OC(OC8C(COC)OC(OC1C(O)C2O)C(O)C8O)C(O)C7O)C(O)C6O)C(O)C5O)C(O)C4O)C(O)C3O (stereo not given) (tested in a mixture with another compound) | 99.6% (inactive) | 91.3% (inactive) | 114% (inactive) | 104% (inactive) | 111% (inactive) | 117% (inactive) | 184% (inactive) | 119% (inactive) | 105% (inactive) | 127% (inactive) | 113% (inactive) |  | 117% (inactive) | 109% (inactive) | 101% (inactive) | 120% (inactive) | 89.4% (inactive) | 109% (inactive) | 
O=CC1(c2ccccc2)CCN(Cc2ccccc2)CC1 | 99.4% (inactive) | 97.8% (inactive) | 105% (inactive) |  |  | 114% (inactive) | 108% (inactive) | 105% (inactive) | 115% (inactive) | 101% (inactive) | 105% (inactive) | 106% (inactive) | 98.5% (inactive) |  | 103% (inactive) | 102% (inactive) |  | 101% (inactive) | 102% (inactive)
CC1OC(=O)C(C(C)C)NC(=O)C(C(C)C)OC(=O)C(C(C)C)NC(=O)C(C)OC(=O)C(C(C)C)NC(=O)C(C(C)C)OC(=O)C(C(C)C)NC(=O)C(C)OC(=O)C(C(C)C)NC(=O)C(C(C)C)OC(=O)C(C(C)C)NC1=O (stereo not given) | -26.4% (active) | -14.6% (active) |  | -39.6% (active) | -17% (active) | -13.3% (active) | -25% (active) |  | -63.9% (active) | 0.571% (active) | -15.2% (active) | -42.5% (active) | 3.94% (active) | 3.61% (active) | -31.7% (active) | -69% (active) | -16.5% (active) | 0.9% (active) | -23.2% (active)
O=C(O)c1ccc(=O)[nH]c1 | 119% (inactive) and 99.2% (inactive) | 87.7% (inactive) and 105% (inactive) | 101% (inactive) and 103% (inactive) | 90.3% (inactive) and 106% (inactive) |  | 98.9% (inactive) and 93% (inactive) | 109% (inactive) | 113% (inactive) and 108% (inactive) | 98.5% (inactive) and 102% (inactive) | 88.9% (inactive) and 102% (inactive) | 88.8% (inactive) and 89.6% (inactive) | 89.7% (inactive) | 106% (inactive) and 103% (inactive) | 105% (inactive) and 107% (inactive) | 126% (inactive) and 93.4% (inactive) | 103% (inactive) and 93.7% (inactive) | -49% (active) and 101% (inactive) | 103% (inactive) and 105% (inactive) | 
CCC1(CCSC#N)C(=O)NC(=O)NC1=O | 85.1% (inactive) | 88.8% (inactive) | 102% (inactive) | 109% (inactive) |  | 98.4% (inactive) | 104% (inactive) | 105% (inactive) | 106% (inactive) | 104% (inactive) | 78.4% (inactive) | 95.3% (inactive) | 106% (inactive) |  | 91.2% (inactive) | 94.1% (inactive) |  | 104% (inactive) | 
COc1ccc(N)cc1N | 163% (inactive) |  |  | 98.5% (inactive) | 97.6% (inactive) | 100% (inactive) |  |  | 108% (inactive) | 106% (inactive) | 96.1% (inactive) | 112% (inactive) | 122% (inactive) | 107% (inactive) | 94.8% (inactive) | 108% (inactive) | 119% (inactive) | 99.7% (inactive) | 
COc1ccc(O)c2c(=O)c3c(OC)cc4c(c3oc12)[C@@H]1C=CO[C@@H]1O4 |  | -6.56% (active) | 50.6% (inactive) | 55.2% (inactive) | 40.8% (inactive) | 35.6% (inactive) | 16.3% (inactive) | 52% (inactive) | 114% (inactive) | 41.6% (inactive) | 5.73% (active) | 17.8% (inactive) | 37.3% (inactive) | 64.6% (inactive) | -0.498% (active) | 52.2% (inactive) | -51.7% (active) | 12.5% (inactive) | 63.5% (inactive)
COc1ccn(C)c(=O)c1C#N | 106% (inactive) | 90% (inactive) | 96.3% (inactive) |  |  | 91.9% (inactive) | 98.7% (inactive) | 93.8% (inactive) | 105% (inactive) | 102% (inactive) | 81.6% (inactive) | 103% (inactive) | 107% (inactive) | 94.1% (inactive) | 93% (inactive) |  | 101% (inactive) | 96.6% (inactive) | 
CCOC(=O)c1c(SC)nc(-c2ccc(Cl)cc2)sc1=N |  |  |  |  |  |  |  |  |  |  |  |  |  |  | -8.27% [100 µM] (active) and 5.36% [100 µM] (active) |  |  |  | 
O=C(O)c1cc([N+](=O)[O-])cc([N+](=O)[O-])c1 |  | 120% (inactive) | 89.6% (inactive) | 104% (inactive) | 109% (inactive) | 94.9% (inactive) | 132% (inactive) | 102% (inactive) | 98.1% (inactive) | 106% (inactive) |  | 94.3% (inactive) | 101% (inactive) |  | 93.8% (inactive) | 85.4% (inactive) | 107% (inactive) | 103% (inactive) | 101% (inactive)
CCCC[C@@H]1CCN2C[C@@H](O)[C@@H](O)[C@@H]2[C@H]1O |  |  |  |  |  |  |  |  |  |  |  |  |  |  | 111% [100 µM] (inactive) and 89.6% [100 µM] (inactive) |  |  |  | 
N#CC(C#N)=Cc1cccc(F)c1 | 97.9% (inactive) |  | 107% (inactive) | 98.4% (inactive) | 110% (inactive) | 105% (inactive) | 112% (inactive) | 109% (inactive) | 101% (inactive) | 107% (inactive) | 105% (inactive) | 111% (inactive) | 107% (inactive) | 109% (inactive) | 101% (inactive) |  | 110% (inactive) | 108% (inactive) | 103% (inactive)
Nc1nc(=S)nc(N)[nH]1 | 90.4% (inactive) | 71.3% (inactive) | 104% (inactive) | 89.1% (inactive) |  | 102% (inactive) | 87.6% (inactive) |  |  | 95.6% (inactive) | 94.5% (inactive) | 77.8% (inactive) | 105% (inactive) | 101% (inactive) | 96.5% (inactive) | 89.1% (inactive) | 92.1% (inactive) | 112% (inactive) | 
C[C@]12CC[C@@H](OC(=O)N(CCCl)N=O)C[C@@H]1CC[C@@H]1[C@@H]2CC[C@]2(C)C(=O)CC[C@@H]12 | 29.1% (inactive) |  | 58.1% (inactive) |  | 73% (inactive) | 21.2% (inactive) | -13.9% (active) | 64.1% (inactive) | 81.6% (inactive) | 42.9% (inactive) | 33.8% (inactive) | 76.8% (inactive) | 64.5% (inactive) | 52.9% (inactive) | 29.9% (inactive) | 47.5% (inactive) | 53.6% (inactive) | 24.5% (inactive) | 
CN1[C@@H](CC(=O)c2ccccc2)CCC[C@H]1CC(=O)c1ccccc1 | 111% (inactive) | 111% (inactive) | 93.3% (inactive) | 101% (inactive) |  | 117% (inactive) | 26.5% (inactive) | 101% (inactive) | 83% (inactive) | 99% (inactive) | 103% (inactive) |  | 97.5% (inactive) |  | 93.3% (inactive) | 101% (inactive) | 126% (inactive) | 110% (inactive) | 
CCC1CCC(=O)O1 (stereo not given) | 98.3% (inactive) and 116% (inactive) |  | 109% (inactive) and 118% (inactive) | 106% (inactive) and 111% (inactive) | 96.6% (inactive) and 112% (inactive) | 95.2% (inactive) and 119% (inactive) | 105% (inactive) and 110% (inactive) |  | 106% (inactive) and 108% (inactive) | 112% (inactive) and 124% (inactive) | 93.5% (inactive) and 118% (inactive) | 116% (inactive) and 129% (inactive) | 109% (inactive) | 111% (inactive) and 106% (inactive) | 90.5% (inactive) and 105% (inactive) | 106% (inactive) and 107% (inactive) | 109% (inactive) | 99.7% (inactive) and 108% (inactive) | 
